NPC1 prom act – activators of NPC1 promoter. Huh7 NPC1 promoter luciferase reporter, 24 h. actives 2.4% (n = 320,000). Potency, µM (series often up to 9.22 µM), without a hit: top-dose activation, actives largely listed as activators; also: % of control where 0% means no effect; nearly all actives have a fitted effect of over 60% in size
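Luciferase expression driven by the NPC1 promoter was measured in stably transfected Huh7 cells after a 24 h compound incubation, using a luciferase reagent and a luminescence read.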
FLuc modulator – counter-screen for miR-21 project: firefly luciferase inhibitors or activators; purified FLuc, Km substrates, luminescence inhibition; Potency, µM (top dose mostly 57.5 µM), for inactives: at the top dose activity change, negative = inhibition, most hits filed as inhibitors; actives 6.9% (n = 360,000); AID 588342;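 also: plate controls were vehicle for no effect and reference inhibitor for full effect; nearly all actives have a fitted effect of over 55% in size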
Target sequence (P08659 whole entry, looked up): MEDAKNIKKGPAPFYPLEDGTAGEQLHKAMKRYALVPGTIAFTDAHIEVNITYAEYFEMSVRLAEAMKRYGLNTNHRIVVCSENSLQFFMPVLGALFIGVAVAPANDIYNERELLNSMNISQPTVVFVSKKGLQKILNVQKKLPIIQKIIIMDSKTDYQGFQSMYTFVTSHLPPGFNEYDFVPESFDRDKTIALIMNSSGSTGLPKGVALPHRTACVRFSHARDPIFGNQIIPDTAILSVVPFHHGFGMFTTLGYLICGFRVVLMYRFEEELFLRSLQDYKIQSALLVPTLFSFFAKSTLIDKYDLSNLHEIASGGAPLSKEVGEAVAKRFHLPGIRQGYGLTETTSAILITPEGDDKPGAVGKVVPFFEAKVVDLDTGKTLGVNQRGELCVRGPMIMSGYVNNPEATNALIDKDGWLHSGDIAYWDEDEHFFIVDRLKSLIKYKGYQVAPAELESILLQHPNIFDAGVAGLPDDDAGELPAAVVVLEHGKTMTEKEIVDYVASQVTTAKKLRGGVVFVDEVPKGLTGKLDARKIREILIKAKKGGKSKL
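Purified P. pyralis luciferase, 10 nM final, with Km-level 10 uM D-luciferin and 10 uM ATP in 50 mM Tris acetate pH 7.5, 10 mM Mg acetate, 0.01% Tween-20, 0.05% BSA; 6-point qHTS titration about 60 µM downward; luminescence read.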
p53 reactivator – re-activators of mutant p53; Potency, µM (titrated, usually from 92.2 µM), without a hit: at the highest dose activity change, positive = activation, hits mostly activators; H1299 p53-A138V BP100-luciferase reporter, luminescence, 24 h; AID 504706; actives 0.063% (n = 320,000); also: % of control where 0% means no effect; nearly all actives have a fitted effect of over 45% in size
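p53-null H1299 cells stably carrying temperature-sensitive p53-A138V and a BP100-luciferase reporter were pinned with compounds (4-point, 1:5 series) and held 24 hrs at 37 deg C. Luminescence was read 10 min after detection reagent.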
SMN2 splice enh – SMN2 splice variant enhancement; HEK293 SMN2-luciferase splicing reporter, luminescence, 30-36 h; Potency, µM (top dose mostly 46.1 µM), for inactives: at the top dose activity change, positive = activation, actives largely listed as activators; actives 2.8% (n = 210,000); AID 1458; also: % of control where 0% means no effect; nearly all actives have a fitted effect of over 55% in size
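qHTS luciferase splicing reporter: luminescence rises when SMN2 exon 7 is included in transfected HEK293 cells. Compound exposure lasted 30-36 h at 37C, with 4.5 mM final sodium butyrate as control, followed by a ONE-Glo read.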
Rab9 prom act – Rab9 promoter activation; Huh7 Rab9 promoter-luciferase reporter, luminescence, 24 h; Potency, µM (highest dose often 9.22 µM), for inactives: at the highest dose activation, negative = inhibition, actives largely listed as activators; actives 2.8% (n = 320,000); also: % of control where 0% means no effect; nearly all actives have a fitted effect of over 60% in size
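Luminescence read-out: Huh7 cells stably expressing Rab9-luciferase, treated 24 h with compound at 37 °C, then lysed with luciferase reagent for 10 min at ambient before reading.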
ELG1 genotox – induces genotoxicity in HEK293T cells with luciferase-tagged ELG1; actives 1.3% (n = 330,000); Potency, µM (series often up to 46 µM), for the others: at the highest dose activity change, positive = activation, hits mostly activators; HEK293T ELG1-luciferase reporter, luminescence, 16 h; AID 504466; also: % of control where 0% means no effect; nearly all actives have a fitted effect of over 60% in size
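Quantitative HTS format in 1536-well plates. HEK293T ELG1-luciferase reporter cells receive test compound and are incubated 16 hr at 37 °C, 5% CO2; ONE-Glo added, 30 min room temperature, then luminescence read.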
Numbers without * were called inactive; ? = inconclusive; / = no result shown; [ ] = dose if it differs, or a comment. Compounds with a hit are over-represented: about 7.4% of the library has one in this group of screens. Calls follow the shape of the dose curve; as a rule, active = well fitted curve in the direction sought with a large enough effect; inconclusive = small, poorly fitted or top-dose-only effect, or another doubt; inactive = no such curve, though single readings can be large; an effect the other way counts as inactive or inconclusive. Potency is read from the fitted curve at half-maximal effect.

SMILES | NPC1 prom act | FLuc modulator | p53 reactivator | SMN2 splice enh | Rab9 prom act | ELG1 genotox
COc1ccc(Br)cc1C(=O)Nc1cccc(NC(=O)c2ccco2)c1 | 1% | 24µM* | -11% | / | -6% | -20%
Cc1ccc(NC(=O)c2cc3c(s2)CCCC3)cc1S(=O)(=O)Nc1ccccc1Cl | -7% | 17µM* | ? | -60% | -5% | -8%
c1ccc(N2CCN(c3cnc4ccccc4n3)CC2)cc1 | 1.6µM* | 3.4µM* | ? | 3.5µM* | 1.1µM* | 1%
CN(CCC#N)C(=O)CSc1ncnc2sc(-c3ccccc3)cc12 | 16% | 11µM* | 14% | -22% | 20% | -1%
N#C/C(=C\c1ccccc1OCC(=O)O)c1nc2ccccc2[nH]1 | -3% | ? | 5% | / | -3% | -1%
COc1ccc(Cl)cc1NC(=O)CN(C)C(=O)Cc1n[nH]c(=O)c2ccccc12 | 1% | 2% | -1% | / | -4% | 2%
O=C(N/N=C/c1ccccn1)c1cc(-c2ccc(Br)cc2)nc2ccccc12 | -4% | 5.4µM* | ? | / | -3% | ?
CC(=O)/C=C/n1c(=S)oc2ccccc21 | -36% | 5.4µM* | -26% | -10%[1.84 µM] | -41% | -11%
CCOc1ccc(-c2c(C)nn3c(C)c(C(=O)NCc4ccc(Cl)cc4)cnc23)cc1OCC | / | -5% | / | / | / | /
O=C1CN(C(=O)c2ccc(S(=O)(=O)N3CCCCC3)cc2)C(c2ccc(F)cc2)c2cc(Cl)ccc2N1 (centres undefined) | / | 1% | / | 1% | / | /
CNc1ncc(C(=O)c2ccc(Cl)c(Cl)c2)s1 | 3.5µM* | ? | 18% | 24% | ? | ?
O=c1c2c(nc3n1CCCCC3)sc1c(O)c(Br)ccc12 | 4µM* | 2.7µM* | ? | 16µM* | 2.8µM* | 2.3µM*
Nc1ccc2oc(-c3cccc4ccccc34)nc2c1 | -2% | 13µM* | -13% | 10% | 8% | 8%
CCNC(=O)CSc1nnc(-c2cccs2)o1 | -7% | -3% | 25% | 22% | -4% | 3%
COc1ncc2nc(CCc3ccccc3)c(=O)n(C3CC3)c2n1 | / | / | / | -8% | / | /
C/C(=N\NC(=O)c1ccc(CN2CCOCC2)cc1)c1cccc([N+](=O)[O-])c1 | 3% | 0% | 8% | -24% | -9% | -3%
Cc1ccc(/C=C/c2nnc(-c3cccs3)o2)cc1 | 0.35µM* | 1.7µM* | 19% | 10µM* | 0.89µM* | ?
Cc1noc(C)c1S(=O)(=O)N(CC(=O)NCCc1ccc(Cl)cc1)c1ccc(C(C)C)cc1 | / | 2% | / | 4% | / | /
COc1ccc(CC(=O)Nc2ccc(-c3cn4ccc(C)cc4n3)cc2)cc1 | ? | ? | ? | -5% | ? | 21µM*
O=C(c1cnn(-c2cccc(F)c2)c1)c1ccccc1O | ? | 3.8µM* | ? | / | 0%[1.84 µM] | ?
O=[N+]([O-])c1ccc2nc(-c3ccc(OC(F)F)cc3)cn2c1 | 1µM* | ? | -5% | / | 1µM* | ?
CN=c1scc(-c2ccccc2F)n1/N=C/c1ccc(O)c(O)c1O | ? | 0.76µM* | 11% | 0.63µM* | ? | 9%
CCOc1ccc(-c2ccc(SCc3ccccn3)nn2)cc1 | ? | 13µM* | 10% | 16% | ? | -7%
O=C(CCCOc1ccccc1)N1CCCCC1 | 0.5µM* | 1.5µM* | -8% | 2.5µM* | ? | 0.46µM*
CC(C)CCNC(=O)CCCOc1cc(=O)n(C)c2ccccc12 | -8% | 5% | -14% | 13µM* | -1% | ?
SMILES | NPC1 prom act | FLuc modulator | p53 reactivator | SMN2 splice enh | Rab9 prom act | ELG1 genotox
COc1ccc(Nc2ccccc2NC(=O)c2ccccc2Br)cc1 | 1% | 6% | 4% | / | -4% | -11%
O=C(Cc1ccc(Cl)cc1)Nc1cccc(C(=O)Nc2ccccc2C(=O)O)c1 | -4% | -19% | -1% | / | -7% | 1%
COC(=O)c1ccsc1NC(=O)c1ccc2c(c1)OCCO2 | -1% | 19µM* | 1% | / | 17% | 14%
CC1=C(/C=C/C(C)=C/C=C/C(C)=C\CO)C(C)(C)CCC1 | / | / | / | -2% | / | /
N#CCC(=O)Nc1ccc(C(=O)Nc2ccc3c(c2)OCO3)cc1 | 14% | ? | -8% | / | 26% | 17%
CSc1ccc(CCNC(=O)Cn2ncc3c(=O)oc4ccccc4c32)cc1 | / | -2% | / | -9% | / | /
COc1ccc2nc3oc(C(=O)Nc4cccc(C(F)(F)F)c4)cc3cc2c1 | / | 0% | / | / | / | /
Cn1c(=S)oc2ccccc21 | -4% | -2% | -3% | / | -6% | -3%
O=C(/C=C/c1ccccc1)N1CCC(c2ccccc2)C1 (centres undefined) | 3.2µM* | 4.8µM* | ? | 11µM* | 1.6µM* | 6.5µM*
N=c1oc2ccc(Cl)cc2cc1C(=O)NC1CCCCCC1 | 0% | ? | 2% | / | 4% | 7%
CCc1ccc(CNC(=O)c2ccc3c(c2)nc2n3CCCCC2)cc1 | / | 13µM* | / | / | / | /
Cn1c(=O)cc(OCC(=O)NCCCN2CCN(Cc3ccccc3)CC2)c2ccccc21 | 0% | 2% | -1% | ? | 0% | 18µM*
CCOC(=O)c1ccc(NC(=O)CN2C(=O)CSC2=O)cc1 | -13% | 21µM* | 5% | -9% | 1% | 2%
CCCc1ccc(OCc2ccc(C(=O)O)o2)c(OC)c1 | 0.45µM* | 4.8µM* | -3% | 2.5µM* | 0.32µM* | ?
Cc1nc(Nc2ccc(Cl)c(Cl)c2)sc1C(=O)Nc1ccccc1 | 0% | ? | 28% | -31% | -2% | -6%
Cc1cccc(NC(=S)NCc2ccc3c(c2)OCO3)c1 | -2% | -1% | -4% | 25% | -9% | 1%
CC(C)C(=O)Nc1cccc(C(=O)Nc2nncs2)c1 | -7% | -1% | 24% | -14% | 3% | 5%
O=C(Nc1ccc(Cl)cc1Cl)c1n[nH]c(Cn2cncn2)n1 | 16% | 4.3µM* | 7% | 18% | 17% | ?
Oc1ccc(/C=N/Nc2ccnc3cc(Cl)ccc23)cc1O | -4% | 17µM* | 21% | / | -2% | ?
Cn1c(N)c(C(=O)Nc2cccc(Cl)c2)c(=O)n(C)c1=O | 2% | 5.4µM* | 12% | / | 6% | 8%
Cc1cccc(-c2nc(C#N)c(NCC3CCCO3)o2)c1 (centres undefined) | 2.8µM* | 12µM* | ? | / | 2.5µM* | ?
O=C(NCc1ccccc1Cl)c1cnc(N2CCCCC2)c2ccccc12 | / | -19% | / | / | / | /
Cc1cc(/C=C(\C#N)C(=O)NCC2CCCO2)c(C)n1-c1ccc(Cl)cc1 (centres undefined) | ? | 4.3µM* | ? | / | 3.5µM* | 1%

Screening results deposited in PubChem by National Center for Advancing Translational Sciences (NCATS).
